The results in this text go back to PubChem BioAssay.

Molecules are shown by their SMILES. Activity calls are given as the source filed them.

Assay [1] has as its system Human papillomavirus type 1a protein E7 (residues 44-93). Briefly: small molecules binding HPV E7 44-93 – biochemical, small-molecule microarray, residues 44-93, 635 nm fluorescence, primary screen (AID 1108).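 Also: E7 fragment applied at 1 µg/mL in TBST for 1 h at 4 C; score combines spot fluorescence with its signal to noise ratio.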 Particulars: fluorescence 635 nm, higher = more signal.
Assay [2] in a line: hepatitis C replication reporter changes, two-sided – Huh7 cells, luciferase reporter, HCV replication inhibitor project, primary screen (AID 1109).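 Also: huh7 hepatoma cells harbouring a luciferase neomycin HCV replicon reporter; luciferase luminescence as measure of HCV replicon replication; test concentration not given here.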 The following applies: Huh7 HCV replicon luciferase reporter, 48 h; higher = more signal. On the technique in general: A reporter such as luciferase makes a cellular process visible.
The target of assay [3] is Left-right determination factor 2 (Homo sapiens) (UniProt O00292). Briefly: small molecules binding LEFTY2 protein – biochemical, small-molecule microarray, 635 nm fluorescence scan, primary screen (AID 1110). Particulars: higher = more signal.
Assay [4] addresses Calmodulin-1 (Homo sapiens) (UniProt P0DP23). Briefly: small molecules binding calmodulin-1 with EGTA – biochemical, small-molecule microarray, Cy5-labelled CALM1, profiling panel (AID 1111).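 Also: labelled calmodulin applied in Tris saline Tween buffer holding calcium plus EGTA and DTT.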 Particulars: Cy5-CALM1 binding fluorescence, higher = more signal.
For assay [5] the target is unchanged. As to the kind of experiment: small molecules binding Ca-loaded calmodulin-1 – biochemical, small-molecule microarray, Cy5-labelled CALM1, plus calcium, artefact control for SMM control-protein annotation, profiling panel (AID 1112).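 Also: score merges spot fluorescence with signal to noise from triplicate slides.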 Particulars: Cy5-CALM1 binding fluorescence, higher = more signal.
The nature of assay [6]: probe aWnt5a binding to arrayed compounds – biochemical, biotinylated probe, 635/667 nm fluorescence, primary screen (AID 1113).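 Also: score merges 667 nm fluorescence intensity with signal-to-noise per printed feature.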 Particulars: small-molecule microarray, higher = more signal.
Assay [7] can be described thus: probe aShh binding to arrayed compounds – biochemical, biotinylated probe, 635/667 nm fluorescence, primary screen (AID 1114).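 Also: probe is biotin-labelled aShh protein from a stem cell growth factor screen; measures binding of labelled protein to compounds printed on the slide; score merges feature fluorescence at 667 nm with signal-to-noise.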 The following applies: small-molecule microarray, higher = more signal.
A short description of assay [8]: probe aNog binding to arrayed compounds – biochemical, biotinylated probe, 635/667 nm fluorescence, primary screen (AID 1115).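 Also: probe is biotinylated aNog protein used at 0.15 µg/mL for 1 h at 4 C; z-score combines 667 nm fluorescence of each spot with its signal to noise.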 The following applies: small-molecule microarray, higher = more signal.
In assay [9] the target is Torsin-1A-interacting protein 1 (Homo sapiens) (UniProt Q5JTV8). Briefly: compound microarray binding of lysate hLAP1 – cell lysate, small-molecule microarray, COS7 lysate, 635/667 nm fluorescence, primary screen (AID 1116). Particulars: 635 nm fluorescence, higher = more signal.
Assay [10] deals with Alpha-bungarotoxin (Bungarus multicinctus) (UniProt P60615). As to the kind of experiment: compounds binding labelled alpha-BTX control protein – biochemical, small-molecule microarray, Alexa647 label, 635/667 nm fluorescence, artefact control for SMM control protein annotation, profiling panel (AID 1117). The following applies: alpha-BTX-A647 binding fluorescence, higher = more signal.

Another assay addresses Albumin (Bos taurus) (UniProt P02769). As to the kind of experiment: compounds binding labelled BSA control protein – biochemical, small-molecule microarray, Alexa647 label, 635/667 nm fluorescence, artefact control for SMM control protein annotation, profiling panel (AID 1118).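 Also: score merges 667 nm emission intensity and signal-to-noise per printed compound spot.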 The following applies: BSA-A647 binding, fluorescence 635 nm, higher = more signal.
Assay [11] can be described thus: probe aXIP binding to arrayed compounds – biochemical, NeuroSMM set, 635/667 nm fluorescence, primary screen (AID 1119).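 Also: probe is the protein aXip251-270 applied at 1 µg/mL to compound-printed slides; binding of probe to printed compounds measured as 667 nm fluorescence plus signal to noise.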 The following applies: small-molecule microarray, higher = more signal, called active from +8 up or from −8 down.
Assay [12] is described as follows: probe aNOTCH3 binding on compound microarray – biochemical, small-molecule microarray, 635/667 nm fluorescence, primary screen (AID 1120).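 Also: probe is a biotin-tagged antibody raised against NOTCH3 rather than NOTCH3 protein; score merges spot fluorescence near 667 nm with spot signal to noise.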 Particulars: higher = more signal.
Assay [13] is described as follows: probe aNOTCH2 binding on compound microarray – biochemical, small-molecule microarray, 635/667 nm fluorescence, primary screen (AID 1121).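 Also: score merges feature fluorescence read at 667 nm with its signal to noise.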 Particulars: higher = more signal.
The target in assay [14] is Carbonic anhydrase 2 (Homo sapiens) (UniProt P00918). Briefly: compounds binding carbonic anhydrase 2 – biochemical, small-molecule microarray, Alexa647-labelled CAII, profiling panel (AID 1122). Particulars: CAII-A647 binding fluorescence, higher = more signal.
Assay [15] is described as follows: COS7 lysate on small-molecule microarray, probe aHis, 635 nm (AID 1123).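 Also: z-score combines 667nm fluorescence intensity with signal-to-noise per printed compound spot.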 The following applies: COS7 cell lysate, fluorescence, higher = more signal.
Assay [16] in a line: probe aLAP1 signal on lysate-treated microarray – cell lysate, small-molecule microarray, COS7 lysate, primary screen (AID 1124).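 Also: lysate comes from COS7 cells expressing LAP1 and is applied at 0.3 µg/mL; score merges spot fluorescence near 667 nm with signal-to-noise over triplicate slides.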 Particulars: probe aLAP1, fluorescence, higher = more signal.
Another assay deals with Sam68 (KHDRBS1). Briefly: compounds binding KHDRBS1 protein – biochemical, small-molecule microarray, 635 nm fluorescence, primary screen (AID 1125).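 Also: score merges 667 nm channel intensity with signal to noise over triplicate slides.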 The following applies: higher = more signal.
Assay [17] has as its system Chordin-like protein 2 (CHRDL2). Briefly: compounds binding chordin-like 2 – biochemical, small-molecule microarray, 635 nm fluorescence, primary screen (AID 1126).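 Also: printed compound slides probed with Chrdl2 protein at 4 µg/mL for 1 h at 4 C; score merges 667 nm emission intensity with signal to noise over three replicate slides.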 Particulars: fluorescence 635 nm, higher = more signal.
Assay [18] concerns the target Concanavalin-A (Canavalia ensiformis) (UniProt P02866). As to the kind of experiment: compounds binding concanavalin A lectin – biochemical, small-molecule microarray, Alexa647 label, 635 nm, artefact control for SMM control protein annotation, primary screen (AID 1127).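 Also: z combines 667 nm emission intensity with signal-to-noise across three replicate slides.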 Particulars: ConA-A647 binding fluorescence, higher = more signal.

Sequence of Albumin (Bos taurus) (P02769 whole entry, looked up): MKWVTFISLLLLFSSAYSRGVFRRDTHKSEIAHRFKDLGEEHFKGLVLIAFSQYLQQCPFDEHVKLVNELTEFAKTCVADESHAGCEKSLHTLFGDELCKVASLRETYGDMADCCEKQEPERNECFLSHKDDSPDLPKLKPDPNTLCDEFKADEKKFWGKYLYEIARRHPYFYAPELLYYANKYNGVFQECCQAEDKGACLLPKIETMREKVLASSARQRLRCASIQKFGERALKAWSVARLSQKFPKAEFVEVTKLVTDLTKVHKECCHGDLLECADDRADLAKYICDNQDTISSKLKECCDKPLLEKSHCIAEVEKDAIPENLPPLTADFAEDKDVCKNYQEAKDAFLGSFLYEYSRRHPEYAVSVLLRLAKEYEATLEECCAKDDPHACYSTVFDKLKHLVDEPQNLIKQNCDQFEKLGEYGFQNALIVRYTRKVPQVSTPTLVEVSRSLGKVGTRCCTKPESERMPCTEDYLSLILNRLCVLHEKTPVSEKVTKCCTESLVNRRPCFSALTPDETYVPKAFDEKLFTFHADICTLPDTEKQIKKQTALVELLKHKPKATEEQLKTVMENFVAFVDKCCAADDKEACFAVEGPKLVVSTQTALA
Sequence of Alpha-bungarotoxin (Bungarus multicinctus) (P60615 whole entry, looked up): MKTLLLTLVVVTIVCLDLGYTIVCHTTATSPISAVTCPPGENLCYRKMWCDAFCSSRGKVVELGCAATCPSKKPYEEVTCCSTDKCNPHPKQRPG
Sequence of Concanavalin-A (Canavalia ensiformis) (P02866 whole entry, looked up): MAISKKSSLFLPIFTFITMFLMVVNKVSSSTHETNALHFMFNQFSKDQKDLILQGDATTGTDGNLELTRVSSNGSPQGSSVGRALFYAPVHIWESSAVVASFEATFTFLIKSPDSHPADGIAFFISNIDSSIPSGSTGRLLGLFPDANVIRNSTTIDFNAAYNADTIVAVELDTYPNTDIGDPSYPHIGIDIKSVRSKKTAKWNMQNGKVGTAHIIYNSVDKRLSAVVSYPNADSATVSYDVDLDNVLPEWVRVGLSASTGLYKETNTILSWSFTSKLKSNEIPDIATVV
Sequence of Left-right determination factor 2 (Homo sapiens) (O00292 whole entry, looked up): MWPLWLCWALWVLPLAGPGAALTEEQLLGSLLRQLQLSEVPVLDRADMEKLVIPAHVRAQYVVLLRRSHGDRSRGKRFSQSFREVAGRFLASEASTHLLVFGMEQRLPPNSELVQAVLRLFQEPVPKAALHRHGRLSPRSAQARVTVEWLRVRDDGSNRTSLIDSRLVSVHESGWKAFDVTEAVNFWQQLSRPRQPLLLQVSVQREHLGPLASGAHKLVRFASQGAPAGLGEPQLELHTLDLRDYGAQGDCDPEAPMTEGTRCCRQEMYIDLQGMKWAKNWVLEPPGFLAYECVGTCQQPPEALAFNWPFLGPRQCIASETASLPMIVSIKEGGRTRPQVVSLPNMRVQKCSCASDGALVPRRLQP
Sequence of Torsin-1A-interacting protein 1 (Homo sapiens) (Q5JTV8 whole entry, looked up): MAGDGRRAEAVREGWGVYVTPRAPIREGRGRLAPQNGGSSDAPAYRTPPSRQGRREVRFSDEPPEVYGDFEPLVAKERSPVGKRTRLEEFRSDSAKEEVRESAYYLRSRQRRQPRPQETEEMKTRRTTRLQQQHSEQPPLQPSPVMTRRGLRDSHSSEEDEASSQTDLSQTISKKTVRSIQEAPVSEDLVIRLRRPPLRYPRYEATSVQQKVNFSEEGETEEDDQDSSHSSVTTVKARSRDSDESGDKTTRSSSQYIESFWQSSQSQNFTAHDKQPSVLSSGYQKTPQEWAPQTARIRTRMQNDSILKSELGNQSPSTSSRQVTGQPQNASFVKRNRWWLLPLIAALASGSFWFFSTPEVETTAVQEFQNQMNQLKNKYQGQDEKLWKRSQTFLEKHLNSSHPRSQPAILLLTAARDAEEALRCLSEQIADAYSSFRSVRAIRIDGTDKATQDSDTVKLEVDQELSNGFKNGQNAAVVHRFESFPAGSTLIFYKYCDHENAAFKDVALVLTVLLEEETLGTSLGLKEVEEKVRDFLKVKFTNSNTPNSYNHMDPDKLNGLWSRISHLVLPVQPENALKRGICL

For `CCCCC(=C=CC[C@@H](O)c1cccc(OCCO)c1)C[C@@H](O)COCc1ccccc1`, the composite z-score in [1] is -0.622; in assay [3], -0.0756; in assay [4], -0.613; in [5], -0.285; in assay [6] it was -0.096; in assay [7] it was -0.0709. Further, the composite z-score is -0.219 in assay [8]; 0.546 in assay [9]; 1.35 in assay [10]; 0.59 in the assay with Albumin (Bos taurus); -0.158 in assay [12]; -0.104 in assay [13]. Also, the composite z-score is 0.441 in assay [14]; 0.696 in assay [15]; 0.117 in assay [16]; -0.121 with Sam68 (KHDRBS1); -0.598 in assay [17]; -0.302 in assay [18]. Also, the z-score in assay [2] is -1.78. Further, the composite Z-score in [11] was 0.196 (inactive).
As to `COc1ccc([Si](C)(C)[C@H]2[C@H](CCO)O[C@@]3(C(=O)N(Cc4ccccc4)c4ccc(N(C=O)c5ccccc5)cc43)[C@@H]2C)cc1`, the composite z-score was 1.21 in [1]; 0.274 in [3]; 1.1 in assay [4]; 0.444 in [5]; -0.0512 in assay [6]; -0.0769 in assay [7]. Further, the composite z-score in [8] was -0.352; in assay [9] it was 0.431; in [10], 0.0701; with Albumin (Bos taurus), 0.717; in [12], 0.0576; in assay [13], -0.0984. The composite z-score in assay [14] is 0.189; in assay [15] it was 0.929; in [16], 0.0964; with Sam68 (KHDRBS1), 0.936; in [17] it was -0.0384; in assay [18], 1.02. Further, the z-score in [2] was -4.6. The composite Z-score in [11] was -0.328 (inactive).
On to `Cc1ccccc1C(O)C1C=CC2C(=O)N(c3ccccc3)C(=O)C2N1Nc1ccccc1F` (stereo not given), for which the composite z-score in assay [1] is 1.34; in [3] it was -0.0612; in assay [4], 2.36; in assay [5], 0.789; in assay [6], 0.156; in [7] it was 0.232. For the same compound, the composite z-score in [8] is 1.81; in assay [9], 1.78; in [10], 1.83; with Albumin (Bos taurus), 1.03; in [12], 0.195; in [13], 0.161. The composite z-score in assay [14] was 0.77; in [15], 3.01; in assay [16] it was -0.0703; with Sam68 (KHDRBS1), 1.23; in assay [17], -0.52; in assay [18], 1.09. Moreover, the z-score in [2] stood at 1.97. In addition, the composite Z-score in assay [11] was 0.805 (inactive).
Turning to `CCN(CC)c1ccc(N2CC=CC34O[C@@H]5C=CCOC(=O)[C@@H]5[C@H]3C(=O)N(CCO)[C@@H]4C2=O)cc1` (stereo not given in full), the composite z-score was -0.73 in assay [1]; -2.26 in assay [3]; -0.97 in assay [4]; 0.266 in assay [5]; -0.25 in assay [6]; 0.0756 in assay [7]. For the same compound, the composite z-score was -0.338 in assay [8]; 0.422 in assay [9]; -1.29 in assay [10]; -0.869 with Albumin (Bos taurus); 0.0035 in assay [12]; -0.24 in assay [13]. The composite z-score is 0.913 in assay [14]; -0.368 in assay [15]; -0.714 in [16]; -0.683 with Sam68 (KHDRBS1); -1.83 in assay [17]; -1.14 in [18]. Also, in [2], the z-score came out at 0.466. The composite Z-score in assay [11] is 2.39 (inactive).
Turning to `N[C@@H](Cc1ccccc1)Cn1cc(C2(O)CCCCC2)nn1`, the composite z-score in assay [1] was 0.488; in assay [3], 0.0904; in assay [4], 0.816; in assay [5] it was -0.431; in assay [6] it was -0.0236; in assay [7], 0.23. In addition, the composite z-score in assay [8] was -0.0827; in assay [9], 0.228; in assay [10] it was 0.967; with Albumin (Bos taurus) it was -0.052; in assay [12], -0.014; in assay [13], -0.14. For the same compound, the composite z-score in assay [14] is -0.29; in [15], 0.451; in [16] it was 0.0682; in the assay on Sam68 (KHDRBS1) it was 0.525; in assay [17] it was 0.0155; in [18], 0.88. The compound further returned a z-score in assay [2] of 0.118. Further, the composite Z-score in assay [11] is -0.116 (inactive).
